Source: PubChem BioAssay (NCI)
About 83,000 compounds went through this panel and 20% of them were active in at least one assay; those are over-represented in the sample as a whole.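 Treatment: one concentration, 48 hours, 96-well format. Scoring: percent growth, with anything below 10 considered active.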 Activity calls are given as the source filed them.

system: OVCAR-8 ovarian; test: NCI-60 one-dose screen, 48 h (100 = growth as untreated, 0 = no growth, -100 = all killed); conditions: 10 µM unless noted
Experimental: Growth inhibition of the OVCAR-8 human tumor cell line is measured as a screen for anti-cancer activity. Cells are grown in 96 well plates and exposed to the test compound for 48 hours. Compounds are tested at a single concentration, which is 10^-5 M for most compounds. The reported endpoint is percent growth (GI% or GIPRCNT), where numbers from 0 - 100% represent growth inhibition, and numbers from -100% - 0 represent cell death. For example, a value of 40 represents 60% growth inhibition. A value of 0 means no net growth occurred over the course of the experiment. A value of -40 indicates 40% of cells at the beginning of the experiment died by the end of the experiment. A value of -100 means all cells are dead at the end of the experiment.
NCI-60 Human Tumor Cell Lines Screen was performed using the standard one-dose NCI protocol, which is described in more detail at https://dtp.cancer.gov/discovery_development/nci-60/default.htm.
Compounds with GIPRCNT values below 10 were considered active. Activity score was based on GIPRCNT using the following formula: […]
Score is 0 for GIPRCNT values of 100 or above, 50 for GIPRCNT values of 0, and 100 for GIPRCNT values of -100.

SMILES	growth
O=C(/C=C/c1ccc[nH]1)c1ccc(-n2ccc(C(F)(F)F)n2)cc1	88% (inactive)
COc1cc(NCCCN(CC(C)C)C2CCCC2)c2ncccc2c1	59.2% (inactive)
COc1ccc(C(=O)/C=C/c2cn(Cc3ccc(Cl)cc3)c3ccccc23)cc1	71% (inactive)
COc1ccc(C(O)c2cc3c(N)c(C(=O)Nc4cccc(OC)c4)sc3nc2C)cc1 (stereo not given)	5.76% (active)
O=C(Nc1nc2ccc(S(=O)(=O)Nc3ccc(C4(C(F)(F)F)CC4)cc3)cc2[nH]1)c1cnccn1	55.4% (inactive)
COc1ccc(-c2nn(Cc3ccccc3)c3c2-c2oncc2CC3)cc1OC	89% (inactive)
COc1ccc(-c2nc(N/N=C/c3c[nH]c4ccccc34)nc(N3CCOCC3)c2C#N)cc1	92.5% (inactive)
N#Cc1ccc(-c2ccc3c(c2)NC(=O)/C3=C\c2ccc[nH]2)cc1	101% (inactive)
O=C1Nc2cc(-c3ccncc3)ccc2/C1=C/c1ccc[nH]1	101% (inactive)
CCOC(=O)C1CC(=O)c2cc(OC)c(OC)cc2C1 (stereo not given)	103% (inactive)
CC(C)Cc1ccc(C(C)C(=O)NCc2c[nH]c3ccc(Cl)cc23)cc1 (stereo not given)	93.4% (inactive)
CC1CCN(C(=O)OCc2nc3nc(Cl)nc(N4CCOCC4)c3[nH]2)CC1	-29% (active)
Cn1c(COC(=O)NCCN2CCOCC2)nc2c(N3CCOCC3)nc(-c3ccccc3)nc21	7.67% (active)
CC(=O)NCCCS(=O)(=O)O	104% (inactive)
c1ccc(CCSc2ncnc3nc[nH]c23)cc1	66.9% (inactive)
CCN(CC)CCOC(COc1cc(C)cc(C)c1)COc1cc(C)cc(C)c1	58.6% (inactive)
CCOC(=O)c1c(C)nc2c(c1N)C(=O)C(=O)N2Cc1ccc(C(F)(F)F)cc1	63.3% (inactive)
CC(C)(C)CC(C)(C)Nc1c(-c2ccc3c(c2)OCO3)nc2cnccn12	95.1% (inactive)
OC1(c2ccc(Cl)c(C(F)(F)F)c2)CCN(CCCC(c2ccc(F)cc2)c2ccc(F)cc2)CC1	-71.7% (active)
FC(F)(F)c1cccc(Nc2ccccc2)c1	101% (inactive)

SMILES	growth
O=C1NC(=O)C(=Cc2cn(Cc3ccccn3)c3ccccc23)C(=O)N1	101% (inactive)
CCCCCCCCCCCCC1CCC/C=C\CCC(=O)O1 (stereo not given)	100% (inactive)
CC1(c2ccccc2)NC(=O)N(CC(=O)Nc2cccc(I)c2)C1=O (stereo not given)	91.9% (inactive)
CN(C)C(C(N)=O)c1ccc(Cl)cc1 (stereo not given)	101% (inactive)
O=C(Nc1ccc(Cl)cc1)Nc1ccc(Cl)c(Cl)c1	21.2% (inactive)
Cc1[nH]n(-c2cccc(Cl)c2)c(=O)c1/C=C1\C=Nc2ccc(Br)cc21	9.67% (active)
COc1ccc(-c2nc(N/N=C/c3cccc(Br)c3)nc(N3CCOCC3)c2C#N)cc1	69.9% (inactive)
NC(=S)N/N=C/c1ccc(OC(=O)COc2cc(Cl)c(Cl)cc2Cl)cn1	26.1% (inactive)
CC(O)/C=C/C=C/C(O)CC/C=C/C(=O)NCC(C)(C)O (stereo not given)	93.3% (inactive)
CCOC(=O)N1CCN(CCCCl)CC1	98.8% (inactive)
O=C1Nc2ccccc2/C1=C\c1cccc(/C=C2/C(=O)Nc3ccccc32)n1	-6.07% (active)
CN1CCN(CCCOc2ccc3ncnc(Nc4ccc(Oc5cccc(C(F)(F)F)c5)c(Cl)c4)c3c2)CC1	24.6% (inactive)
C=C1C(=O)O[C@H]2[C@H]1CC/C(CNC(=O)/C=C/c1ccccc1F)=C\CC[C@@]1(C)O[C@@H]21	4.58% (active)
CCCN=C(N)c1ccc(NC(=O)c2ccc(C(=O)Nc3ccc(C(N)=NCCC)cc3)cc2)cc1	95.7% (inactive)
CCNC(=O)c1[nH]cc(-c2ccc(OC)cc2)c1-c1cc(OC)c(OC)c(OC)c1	66.3% (inactive)
COc1cc(NCCCN(CC(C)C)CC(C)C)c2ncccc2c1	94.5% (inactive)
CC(=O)c1c[nH]c2ccc(-c3ccnc(Nc4ccc(NC(=O)c5cccc(F)c5)c(CN5CCOCC5)c4)n3)cc12	8.7% (active)
Fc1cc(C2=NNC(c3ccc[nH]3)C2)ccc1-n1ccc(C(F)(F)F)n1 (stereo not given)	89% (inactive)
O=C1c2cccnc2C(=O)c2nc3cc(N4CCN(C5CC5)CC4)ccc3nc21	-15.2% (active)
CC1(C)CCCN1CCCN1c2ccccc2Sc2ccc(Cl)cc21	95.8% (inactive)
